# Measured values reported in the supplement of paper PMC6411743.
# ± gives the standard deviation of the averaged measurements. Targets with the largest changes are over-represented here; the source holds about 6,200 in all.
# Compound: Nc1ncnc2c1ncn2[C@@H]1O[C@H](COP(=O)(O)OP(=O)(O)NP(=O)(O)O)[C@@H](O)[C@H]1O [adenylyl imidodiphosphate]
# Assay: NP40-soluble protein abundance relative to vehicle (solubility fold change) (ratio); higher = more soluble protein in presence of AMP-PNP
# Method in brief: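 Each value is a fold change relative to the detergent-processed vehicle, calculated per replicate from vsn-normalised intensities. Jurkat crude lysate received eight concentrations (0.1 to 10 mM) for 10 min at room temperature and 3 min at 37 °C, then was solubilised in 0.8% NP40 with benzonase (60 min, 4 °C). The ultracentrifuged supernatant was TMT-labelled and run by LC-MS/MS in three independent experiments.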
# UniProt Q96ME7, sequence (Q96ME7 whole entry, one chain of several): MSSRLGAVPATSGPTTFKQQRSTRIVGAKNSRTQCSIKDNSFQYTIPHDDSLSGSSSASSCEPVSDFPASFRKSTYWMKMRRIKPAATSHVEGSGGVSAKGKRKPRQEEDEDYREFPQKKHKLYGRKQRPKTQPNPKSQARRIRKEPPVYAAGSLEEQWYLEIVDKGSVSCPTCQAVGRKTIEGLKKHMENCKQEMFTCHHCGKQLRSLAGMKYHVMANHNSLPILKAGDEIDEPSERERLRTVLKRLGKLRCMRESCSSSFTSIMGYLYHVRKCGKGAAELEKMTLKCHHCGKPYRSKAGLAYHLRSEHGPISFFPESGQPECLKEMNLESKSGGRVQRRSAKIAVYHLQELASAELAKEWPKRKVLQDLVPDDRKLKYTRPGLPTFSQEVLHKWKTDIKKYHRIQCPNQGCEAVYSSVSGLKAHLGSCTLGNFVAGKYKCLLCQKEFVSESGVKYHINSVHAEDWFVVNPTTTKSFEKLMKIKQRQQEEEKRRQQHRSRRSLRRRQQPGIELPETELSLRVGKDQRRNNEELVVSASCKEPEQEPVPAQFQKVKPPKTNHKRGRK
# UniProt P35236, sequence (P35236 whole entry, one chain of several): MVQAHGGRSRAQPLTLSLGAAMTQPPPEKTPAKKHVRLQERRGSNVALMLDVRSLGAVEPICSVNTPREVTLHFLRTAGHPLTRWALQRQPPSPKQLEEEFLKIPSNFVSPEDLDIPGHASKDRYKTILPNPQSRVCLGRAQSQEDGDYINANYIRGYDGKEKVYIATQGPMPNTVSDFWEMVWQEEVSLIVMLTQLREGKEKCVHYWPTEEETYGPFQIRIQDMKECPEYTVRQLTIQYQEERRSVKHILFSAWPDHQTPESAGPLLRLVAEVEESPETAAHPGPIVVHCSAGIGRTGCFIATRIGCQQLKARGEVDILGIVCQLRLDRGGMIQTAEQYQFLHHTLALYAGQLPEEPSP
# UniProt Q9NYL4, sequence (Q9NYL4 whole entry, one chain of several): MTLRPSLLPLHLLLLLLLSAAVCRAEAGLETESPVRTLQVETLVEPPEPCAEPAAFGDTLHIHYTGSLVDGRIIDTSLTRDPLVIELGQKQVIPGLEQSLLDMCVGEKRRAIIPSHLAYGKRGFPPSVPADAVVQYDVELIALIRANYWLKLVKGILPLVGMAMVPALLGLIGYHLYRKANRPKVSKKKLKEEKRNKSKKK
# UniProt Q9UKV3, sequence (Q9UKV3 whole entry, one chain of several): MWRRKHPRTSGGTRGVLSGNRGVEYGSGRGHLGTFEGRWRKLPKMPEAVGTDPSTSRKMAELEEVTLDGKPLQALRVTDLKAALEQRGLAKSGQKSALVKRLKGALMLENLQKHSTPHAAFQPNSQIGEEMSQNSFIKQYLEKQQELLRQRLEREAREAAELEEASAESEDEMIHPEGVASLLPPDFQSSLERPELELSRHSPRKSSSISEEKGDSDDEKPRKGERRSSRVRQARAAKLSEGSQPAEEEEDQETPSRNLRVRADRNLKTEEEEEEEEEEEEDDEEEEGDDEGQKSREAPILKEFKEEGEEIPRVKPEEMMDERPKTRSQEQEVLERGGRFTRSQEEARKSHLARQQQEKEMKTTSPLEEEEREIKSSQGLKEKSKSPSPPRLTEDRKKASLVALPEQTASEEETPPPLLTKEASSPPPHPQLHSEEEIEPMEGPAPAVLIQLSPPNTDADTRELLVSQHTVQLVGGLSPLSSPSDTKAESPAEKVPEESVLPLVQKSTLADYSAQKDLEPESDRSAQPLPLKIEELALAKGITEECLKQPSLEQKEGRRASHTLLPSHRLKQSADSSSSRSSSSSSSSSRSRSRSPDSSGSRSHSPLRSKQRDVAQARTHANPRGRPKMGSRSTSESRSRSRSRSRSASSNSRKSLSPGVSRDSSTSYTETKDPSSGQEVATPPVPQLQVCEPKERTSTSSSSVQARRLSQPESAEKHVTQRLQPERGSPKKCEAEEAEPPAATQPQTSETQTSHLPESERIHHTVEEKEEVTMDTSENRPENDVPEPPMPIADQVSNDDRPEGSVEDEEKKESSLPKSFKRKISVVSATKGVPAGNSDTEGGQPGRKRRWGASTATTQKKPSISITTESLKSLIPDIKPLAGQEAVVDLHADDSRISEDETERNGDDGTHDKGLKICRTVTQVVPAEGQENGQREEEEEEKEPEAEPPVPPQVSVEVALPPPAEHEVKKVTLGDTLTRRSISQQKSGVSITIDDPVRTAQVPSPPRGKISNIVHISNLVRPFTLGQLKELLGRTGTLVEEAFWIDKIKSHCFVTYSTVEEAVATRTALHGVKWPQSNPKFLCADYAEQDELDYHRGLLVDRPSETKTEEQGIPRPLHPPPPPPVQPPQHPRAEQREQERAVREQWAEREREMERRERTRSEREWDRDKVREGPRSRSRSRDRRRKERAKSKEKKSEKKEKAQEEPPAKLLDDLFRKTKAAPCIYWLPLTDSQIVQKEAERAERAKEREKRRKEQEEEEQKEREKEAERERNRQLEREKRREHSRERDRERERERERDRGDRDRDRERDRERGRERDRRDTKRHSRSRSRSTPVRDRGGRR
# UniProt Q8N2M8, sequence (Q8N2M8 whole entry, one chain of several): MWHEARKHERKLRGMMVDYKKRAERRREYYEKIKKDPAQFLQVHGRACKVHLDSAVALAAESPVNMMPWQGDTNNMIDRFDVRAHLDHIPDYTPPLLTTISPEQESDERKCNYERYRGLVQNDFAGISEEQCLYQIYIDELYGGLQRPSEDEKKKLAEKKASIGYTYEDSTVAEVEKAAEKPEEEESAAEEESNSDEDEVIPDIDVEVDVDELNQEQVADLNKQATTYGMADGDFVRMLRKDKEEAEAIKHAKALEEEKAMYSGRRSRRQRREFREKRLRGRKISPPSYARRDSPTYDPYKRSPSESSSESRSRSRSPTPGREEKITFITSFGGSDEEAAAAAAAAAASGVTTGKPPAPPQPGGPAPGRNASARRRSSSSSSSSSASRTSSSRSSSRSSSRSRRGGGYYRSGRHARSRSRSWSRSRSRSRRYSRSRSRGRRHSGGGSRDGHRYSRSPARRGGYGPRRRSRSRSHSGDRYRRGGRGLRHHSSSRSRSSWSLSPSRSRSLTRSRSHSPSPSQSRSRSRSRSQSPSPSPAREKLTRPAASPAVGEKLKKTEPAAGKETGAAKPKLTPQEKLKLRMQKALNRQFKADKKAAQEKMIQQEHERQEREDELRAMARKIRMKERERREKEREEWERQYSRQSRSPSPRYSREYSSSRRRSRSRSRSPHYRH
# UniProt Q13309, sequence (Q13309 whole entry, one chain of several): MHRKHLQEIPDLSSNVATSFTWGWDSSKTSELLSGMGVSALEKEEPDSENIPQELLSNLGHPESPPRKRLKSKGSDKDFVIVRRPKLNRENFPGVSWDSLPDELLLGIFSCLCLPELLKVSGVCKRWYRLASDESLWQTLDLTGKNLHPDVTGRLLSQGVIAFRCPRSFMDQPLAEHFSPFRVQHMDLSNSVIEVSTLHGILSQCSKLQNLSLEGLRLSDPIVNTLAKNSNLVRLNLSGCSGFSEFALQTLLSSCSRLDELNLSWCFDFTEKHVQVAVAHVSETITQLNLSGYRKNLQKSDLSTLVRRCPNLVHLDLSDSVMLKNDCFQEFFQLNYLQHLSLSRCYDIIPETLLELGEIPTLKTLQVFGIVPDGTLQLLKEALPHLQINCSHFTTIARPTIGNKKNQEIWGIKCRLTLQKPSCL
# UniProt O75264, sequence (O75264 whole entry, one chain of several): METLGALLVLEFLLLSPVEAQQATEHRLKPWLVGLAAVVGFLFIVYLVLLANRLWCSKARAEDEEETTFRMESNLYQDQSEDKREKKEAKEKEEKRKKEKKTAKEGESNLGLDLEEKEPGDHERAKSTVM
# UniProt B0I1T2, sequence (B0I1T2 whole entry): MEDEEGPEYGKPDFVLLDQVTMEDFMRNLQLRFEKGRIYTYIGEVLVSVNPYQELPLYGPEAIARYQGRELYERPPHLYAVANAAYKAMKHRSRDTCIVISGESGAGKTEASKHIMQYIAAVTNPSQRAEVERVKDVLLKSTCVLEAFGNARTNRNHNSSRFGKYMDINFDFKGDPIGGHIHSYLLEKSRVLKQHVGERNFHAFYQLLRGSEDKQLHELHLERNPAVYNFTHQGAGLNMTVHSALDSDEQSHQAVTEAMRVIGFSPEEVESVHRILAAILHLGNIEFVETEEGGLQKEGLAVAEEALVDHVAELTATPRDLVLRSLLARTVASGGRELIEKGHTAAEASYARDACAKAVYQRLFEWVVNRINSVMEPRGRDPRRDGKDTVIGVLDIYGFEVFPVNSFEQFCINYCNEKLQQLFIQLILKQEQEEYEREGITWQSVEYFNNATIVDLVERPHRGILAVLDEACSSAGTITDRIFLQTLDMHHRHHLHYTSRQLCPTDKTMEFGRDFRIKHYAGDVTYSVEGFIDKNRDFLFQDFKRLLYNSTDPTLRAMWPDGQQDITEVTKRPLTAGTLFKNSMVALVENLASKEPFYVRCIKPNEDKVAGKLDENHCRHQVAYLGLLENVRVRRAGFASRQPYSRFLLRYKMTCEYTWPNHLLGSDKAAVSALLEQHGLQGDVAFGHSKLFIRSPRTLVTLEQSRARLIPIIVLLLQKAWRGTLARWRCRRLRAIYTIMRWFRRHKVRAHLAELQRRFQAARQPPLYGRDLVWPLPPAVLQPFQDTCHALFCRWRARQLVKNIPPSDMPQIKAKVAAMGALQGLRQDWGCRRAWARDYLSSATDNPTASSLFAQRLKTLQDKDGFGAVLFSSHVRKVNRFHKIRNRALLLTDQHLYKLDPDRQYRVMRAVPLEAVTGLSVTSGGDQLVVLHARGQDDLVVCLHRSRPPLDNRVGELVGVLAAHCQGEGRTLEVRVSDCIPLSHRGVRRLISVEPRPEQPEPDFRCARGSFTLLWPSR
# UniProt P09496, sequence (P09496 whole entry, one chain of several): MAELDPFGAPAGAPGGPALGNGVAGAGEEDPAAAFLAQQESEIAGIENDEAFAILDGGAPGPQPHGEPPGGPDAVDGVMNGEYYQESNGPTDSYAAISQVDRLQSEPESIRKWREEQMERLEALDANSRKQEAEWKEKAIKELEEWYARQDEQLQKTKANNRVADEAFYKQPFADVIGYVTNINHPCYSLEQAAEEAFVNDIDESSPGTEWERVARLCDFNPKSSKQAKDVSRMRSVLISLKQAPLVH
Target,NP40-soluble protein abundance (concentration: 1mM),NP40-soluble protein abundance (concentration: 2mM),NP40-soluble protein abundance (concentration: 4mM),NP40-soluble protein abundance (concentration: 6mM),NP40-soluble protein abundance (concentration: 8mM),NP40-soluble protein abundance (concentration: 10mM)
H0YLE6|Q9NWH9 (UniProt Q9NWH9),1.05 ± 0.044,1.11 ± 0.083,1.08 ± 0.039,1.12 ± 0.092,1.11 ± 0.094,1.17 ± 0.094
D6RAJ6|Q9UKT5|Q9UKT5-2 (UniProt Q9UKT5),1.01 ± 0.035,0.996 ± 0.032,0.986 ± 0.024,0.975 ± 0.026,0.983 ± 0.035,0.981 ± 0.045
B8ZZS2|Q13506|Q13506-2 (UniProt Q13506),0.9966 ± 0.0056,1.02 ± 0.019,0.9788 ± 0.0084,1.024 ± 0.0073,1.01 ± 0.029,1.008 ± 0.0093
E9PLV1|Q9NQV6|Q9NQV6-1|Q9NQV6-2|Q9NQV6-4|Q9NQV6-5|Q9NQV6-6|Q9NQV6-7|E9PRS0 (UniProt Q9NQV6),1 ± 0.012,0.963 ± 0.055,0.9952 ± 0.0059,0.989 ± 0.021,1 ± 0.034,0.98 ± 0.023
E7EMP6|Q96FZ2 (UniProt Q96FZ2),1.06 ± 0.015,1.01 ± 0.032,1.04 ± 0.021,0.9875 ± 0.0043,1.01 ± 0.016,1 ± 0.033
A0A0A0MTL5|Q13309|Q13309-2 (UniProt Q13309),0.986 ± 0.041,0.965 ± 0.037,0.976 ± 0.029,0.932 ± 0.053,0.923 ± 0.036,0.91 ± 0.014
MYO1G (UniProt B0I1T2),1.14 ± 0.074,1.12 ± 0.11,1.27 ± 0.22,1.34 ± 0.3,1.44 ± 0.43,1.47 ± 0.46
F5GXC5|H3BUJ1|Q8TB96 (UniProt Q8TB96),1.01 ± 0.017,1.02 ± 0.054,1.01 ± 0.037,1.008 ± 0.0079,1.01 ± 0.024,0.996 ± 0.023
H3BRQ0|Q96CD2 (UniProt Q96CD2),0.997 ± 0.028,0.998 ± 0.014,0.9917 ± 0.0054,1.018 ± 0.008,1 ± 0.041,0.978 ± 0.011
K7EKM7 (UniProt O75264),1 ± 0.035,0.988 ± 0.015,1 ± 0.038,0.971 ± 0.032,0.9753 ± 0.0085,1.01 ± 0.014
G3XAG1|Q96ME7|Q96ME7-3 (UniProt Q96ME7),1.04 ± 0.064,1.03 ± 0.1,1.17 ± 0.086,1.39 ± 0.083,1.52 ± 0.039,1.64 ± 0.1
E7EQT4|Q9UKV3-5|S4R3H4|Q9UKV3-3 (UniProt Q9UKV3),1.05 ± 0.061,1.1 ± 0.021,1.05 ± 0.07,1.03 ± 0.09,0.972 ± 0.04,1.04 ± 0.069
A0A0A0MQS2|F5H0Q6 (UniProt Q8N2M8),1.06 ± 0.049,1.13 ± 0.083,1.04 ± 0.064,1.06 ± 0.1,1.04 ± 0.043,1.06 ± 0.015
F8VVZ0|P61020 (UniProt P61020),1.03 ± 0.028,0.993 ± 0.013,1.01 ± 0.024,1.07 ± 0.026,1.08 ± 0.064,1.05 ± 0.018
E9PLT2|P17480|P17480-2 (UniProt P17480),1.08 ± 0.032,1.23 ± 0.06,1.32 ± 0.055,1.47 ± 0.026,1.56 ± 0.027,1.73 ± 0.044
C9JKL2|O95772|O95772-2|C9J3F5|C9JJ39|C9JPX5 (UniProt O95772),1.02 ± 0.019,1.04 ± 0.036,1.01 ± 0.016,0.989 ± 0.028,0.989 ± 0.019,1 ± 0.034
E9PB61|Q86V81 (UniProt Q86V81),0.969 ± 0.032,1.08 ± 0.042,1.09 ± 0.027,1.27 ± 0.081,1.41 ± 0.14,1.6 ± 0.28
F5H0R1|Q9H6E5 (UniProt Q9H6E5),0.994 ± 0.023,1.01 ± 0.039,1.02 ± 0.016,0.973 ± 0.032,0.983 ± 0.024,0.978 ± 0.025
FAM20B (UniProt O75063),0.973 ± 0.02,0.993 ± 0.022,0.978 ± 0.024,0.99 ± 0.024,0.963 ± 0.016,1 ± 0.042
B5MCS2|Q8WTS6 (UniProt Q8WTS6),0.93 ± 0.076,0.946 ± 0.039,0.946 ± 0.043,0.954 ± 0.032,0.957 ± 0.022,0.936 ± 0.042
A0A0A0MTG1|A0A0G2JIA5|A0A140T8Y0|A0A140TA35|A0A140TA36|A0A140TA40|A0A140TA45|Q5ST30|Q5ST30-4|A0A0G2JL52|B4E0K6|B7ZL25 (UniProt Q5ST30),1 ± 0.017,0.992 ± 0.051,0.992 ± 0.02,0.98 ± 0.034,0.979 ± 0.022,0.969 ± 0.04
A0A0G2JNU3|A6H8Y1|A6H8Y1-6|A6H8Y1-7 (UniProt A6H8Y1),1.05 ± 0.041,1.087 ± 0.0063,1.12 ± 0.056,1.17 ± 0.067,1.12 ± 0.07,1.22 ± 0.046
SCO2 (UniProt O43819),0.972 ± 0.0067,0.949 ± 0.054,0.991 ± 0.04,0.95 ± 0.027,0.936 ± 0.015,0.934 ± 0.045
F8VU90|Q9NYL4|Q9NYL4-2 (UniProt Q9NYL4),1.01 ± 0.042,1.04 ± 0.043,1.07 ± 0.062,0.997 ± 0.031,0.999 ± 0.084,0.994 ± 0.12
D6REA0|O75879 (UniProt O75879),0.962 ± 0.026,0.9665 ± 0.0091,0.968 ± 0.036,1.03 ± 0.028,0.986 ± 0.038,1.003 ± 0.0032
J3KNF8|O43169 (UniProt O43169),1.15 ± 0.069,1.34 ± 0.33,1.1 ± 0.049,1.08 ± 0.047,1.03 ± 0.08,1.05 ± 0.054
F8WF69|P09496-2 (UniProt P09496),0.9494 ± 0.001,0.919 ± 0.057,0.873 ± 0.05,0.833 ± 0.033,0.806 ± 0.014,0.813 ± 0.018
H7C5I3|J3KR55|P35236|P35236-2|P35236-3 (UniProt P35236),0.978 ± 0.0098,1.01 ± 0.021,0.994 ± 0.037,0.978 ± 0.011,0.959 ± 0.018,0.982 ± 0.033
E5RFJ1|Q96MF7 (UniProt Q96MF7),1.01 ± 0.028,1.03 ± 0.06,1.02 ± 0.035,0.957 ± 0.033,0.989 ± 0.022,0.9706 ± 0.0092
B5MCX3|Q15019|Q15019-2 (UniProt Q15019),1.027 ± 0.0023,0.997 ± 0.032,1.003 ± 0.0091,0.984 ± 0.026,0.98 ± 0.017,0.952 ± 0.037
